Data reported in ChEMBL document CHEMBL1961873, “Compounds: GSK PKIS; Assays: Nanosyn kinase panel” (2012).

What was measured:
[1] = molecular target: Ribosomal protein S6 kinase alpha-6 (Homo sapiens) (UniProt Q9UK32); conditions: at 1 µM;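 also: each value is a mean inhibition of RSK4 from a GSK PKIS panel screen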
[2] = molecular target: T1, Serine/threonine-protein kinase Sgk1 (Homo sapiens) (UniProt O00141); conditions: at 0.1 µM
T1 sequence (whole entry): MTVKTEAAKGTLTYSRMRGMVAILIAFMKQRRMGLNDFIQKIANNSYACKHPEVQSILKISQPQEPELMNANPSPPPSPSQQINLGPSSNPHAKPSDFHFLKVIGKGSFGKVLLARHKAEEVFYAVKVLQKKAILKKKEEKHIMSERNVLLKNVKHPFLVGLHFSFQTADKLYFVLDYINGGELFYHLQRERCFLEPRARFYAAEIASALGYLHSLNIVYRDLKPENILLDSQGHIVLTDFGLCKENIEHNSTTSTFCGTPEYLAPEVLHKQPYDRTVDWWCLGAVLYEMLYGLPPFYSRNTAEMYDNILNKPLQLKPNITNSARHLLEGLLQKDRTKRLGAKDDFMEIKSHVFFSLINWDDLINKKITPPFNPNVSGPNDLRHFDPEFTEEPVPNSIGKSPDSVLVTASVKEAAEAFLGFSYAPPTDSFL

[3] = molecular target: T1, Serine/threonine-protein kinase Sgk1 (Homo sapiens); conditions: at 1 µM
[4] = molecular target: T2, Serine/threonine-protein kinase Sgk2 (Homo sapiens) (UniProt Q9HBY8); conditions: at 0.1 µM
T2 sequence (whole entry): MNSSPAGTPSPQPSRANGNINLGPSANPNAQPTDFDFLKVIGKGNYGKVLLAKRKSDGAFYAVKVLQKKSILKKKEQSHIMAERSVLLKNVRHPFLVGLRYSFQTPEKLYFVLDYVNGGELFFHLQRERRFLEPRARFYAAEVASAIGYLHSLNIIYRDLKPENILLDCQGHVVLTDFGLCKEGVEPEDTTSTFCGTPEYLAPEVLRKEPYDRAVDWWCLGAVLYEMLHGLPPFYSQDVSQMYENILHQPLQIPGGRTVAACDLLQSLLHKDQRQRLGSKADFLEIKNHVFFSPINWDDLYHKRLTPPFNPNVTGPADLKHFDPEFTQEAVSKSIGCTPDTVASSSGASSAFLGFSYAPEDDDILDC

[5] = molecular target: T2, Serine/threonine-protein kinase Sgk2 (Homo sapiens); conditions: at 1 µM
[6] = molecular target: T3, Serine/threonine-protein kinase Sgk3 (Homo sapiens) (UniProt Q96BR1); conditions: at 0.1 µM
T3 sequence (whole entry): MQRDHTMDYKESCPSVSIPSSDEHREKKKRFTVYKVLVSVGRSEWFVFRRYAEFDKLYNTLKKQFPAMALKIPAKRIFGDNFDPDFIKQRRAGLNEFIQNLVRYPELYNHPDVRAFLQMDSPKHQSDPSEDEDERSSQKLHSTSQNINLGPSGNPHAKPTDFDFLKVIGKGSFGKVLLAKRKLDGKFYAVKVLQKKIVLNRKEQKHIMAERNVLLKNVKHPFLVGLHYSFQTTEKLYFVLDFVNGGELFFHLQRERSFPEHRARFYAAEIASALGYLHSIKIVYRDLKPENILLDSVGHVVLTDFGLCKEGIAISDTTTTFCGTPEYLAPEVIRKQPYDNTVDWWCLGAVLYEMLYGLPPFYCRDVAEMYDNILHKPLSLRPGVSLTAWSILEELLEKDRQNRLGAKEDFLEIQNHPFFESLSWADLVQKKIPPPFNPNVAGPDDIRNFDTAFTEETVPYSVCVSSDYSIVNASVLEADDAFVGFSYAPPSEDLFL

[7] = molecular target: T3, Serine/threonine-protein kinase Sgk3 (Homo sapiens); conditions: at 1 µM
[8] = molecular target: 5'-AMP-activated protein kinase catalytic subunit alpha-1 (Homo sapiens) (UniProt Q13131); conditions: at 0.1 µM
[9] = molecular target: 5'-AMP-activated protein kinase catalytic subunit alpha-1 (Homo sapiens) (UniProt Q13131); conditions: at 1 µM
[10] = molecular target: 5'-AMP-activated protein kinase catalytic subunit alpha-2 (Homo sapiens) (UniProt P54646); conditions: at 0.1 µM
[11] = molecular target: 5'-AMP-activated protein kinase catalytic subunit alpha-2 (Homo sapiens) (UniProt P54646); conditions: at 1 µM
[12] = molecular target: T4, NUAK family SNF1-like kinase 1 (Homo sapiens) (UniProt O60285); conditions: at 0.1 µM
T4 sequence (whole entry): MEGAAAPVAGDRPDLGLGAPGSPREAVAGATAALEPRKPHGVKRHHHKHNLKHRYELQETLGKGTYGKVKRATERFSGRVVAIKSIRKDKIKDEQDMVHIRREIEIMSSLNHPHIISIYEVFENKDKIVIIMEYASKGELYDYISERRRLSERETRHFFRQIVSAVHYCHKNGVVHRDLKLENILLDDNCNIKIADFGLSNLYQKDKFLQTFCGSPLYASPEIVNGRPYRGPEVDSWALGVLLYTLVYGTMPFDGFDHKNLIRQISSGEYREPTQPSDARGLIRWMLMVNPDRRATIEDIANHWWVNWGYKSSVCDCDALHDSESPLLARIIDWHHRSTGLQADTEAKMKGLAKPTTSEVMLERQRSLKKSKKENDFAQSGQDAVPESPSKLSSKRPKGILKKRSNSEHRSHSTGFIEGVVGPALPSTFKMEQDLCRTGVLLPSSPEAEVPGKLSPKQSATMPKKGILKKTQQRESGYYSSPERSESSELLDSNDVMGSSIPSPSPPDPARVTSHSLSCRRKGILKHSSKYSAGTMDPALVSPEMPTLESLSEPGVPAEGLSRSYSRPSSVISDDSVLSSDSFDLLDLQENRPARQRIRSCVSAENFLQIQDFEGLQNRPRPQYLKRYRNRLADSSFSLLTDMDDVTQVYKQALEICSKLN

[13] = molecular target: T4, NUAK family SNF1-like kinase 1 (Homo sapiens); conditions: at 1 µM
[14] = molecular target: T5, Serine/threonine-protein kinase BRSK1 (Homo sapiens) (UniProt Q8TDC3); conditions: at 0.1 µM
T5 sequence (whole entry): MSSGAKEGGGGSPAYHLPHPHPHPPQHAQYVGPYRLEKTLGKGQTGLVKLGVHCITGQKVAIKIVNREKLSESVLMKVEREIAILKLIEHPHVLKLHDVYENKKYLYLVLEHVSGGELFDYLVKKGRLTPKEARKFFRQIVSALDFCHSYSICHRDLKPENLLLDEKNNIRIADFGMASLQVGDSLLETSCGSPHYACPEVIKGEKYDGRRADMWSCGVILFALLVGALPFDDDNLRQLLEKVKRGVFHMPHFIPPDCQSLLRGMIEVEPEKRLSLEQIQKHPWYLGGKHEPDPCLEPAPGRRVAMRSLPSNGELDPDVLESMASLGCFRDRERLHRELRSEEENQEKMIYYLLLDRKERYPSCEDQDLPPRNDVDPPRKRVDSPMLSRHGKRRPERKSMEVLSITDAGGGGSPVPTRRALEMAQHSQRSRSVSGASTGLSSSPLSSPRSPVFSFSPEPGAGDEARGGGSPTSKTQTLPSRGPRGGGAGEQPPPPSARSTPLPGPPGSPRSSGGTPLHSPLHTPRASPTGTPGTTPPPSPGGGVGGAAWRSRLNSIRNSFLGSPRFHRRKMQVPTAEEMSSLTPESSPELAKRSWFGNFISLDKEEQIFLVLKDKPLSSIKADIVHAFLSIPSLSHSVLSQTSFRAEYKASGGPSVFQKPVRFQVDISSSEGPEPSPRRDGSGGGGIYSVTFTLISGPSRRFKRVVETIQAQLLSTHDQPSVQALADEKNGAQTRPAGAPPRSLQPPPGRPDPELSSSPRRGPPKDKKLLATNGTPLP

[15] = molecular target: T5, Serine/threonine-protein kinase BRSK1 (Homo sapiens); conditions: at 1 µM
[16] = molecular target: T6, Serine/threonine-protein kinase BRSK2 (Homo sapiens) (UniProt Q8IWQ3); conditions: at 0.1 µM
T6 sequence (whole entry): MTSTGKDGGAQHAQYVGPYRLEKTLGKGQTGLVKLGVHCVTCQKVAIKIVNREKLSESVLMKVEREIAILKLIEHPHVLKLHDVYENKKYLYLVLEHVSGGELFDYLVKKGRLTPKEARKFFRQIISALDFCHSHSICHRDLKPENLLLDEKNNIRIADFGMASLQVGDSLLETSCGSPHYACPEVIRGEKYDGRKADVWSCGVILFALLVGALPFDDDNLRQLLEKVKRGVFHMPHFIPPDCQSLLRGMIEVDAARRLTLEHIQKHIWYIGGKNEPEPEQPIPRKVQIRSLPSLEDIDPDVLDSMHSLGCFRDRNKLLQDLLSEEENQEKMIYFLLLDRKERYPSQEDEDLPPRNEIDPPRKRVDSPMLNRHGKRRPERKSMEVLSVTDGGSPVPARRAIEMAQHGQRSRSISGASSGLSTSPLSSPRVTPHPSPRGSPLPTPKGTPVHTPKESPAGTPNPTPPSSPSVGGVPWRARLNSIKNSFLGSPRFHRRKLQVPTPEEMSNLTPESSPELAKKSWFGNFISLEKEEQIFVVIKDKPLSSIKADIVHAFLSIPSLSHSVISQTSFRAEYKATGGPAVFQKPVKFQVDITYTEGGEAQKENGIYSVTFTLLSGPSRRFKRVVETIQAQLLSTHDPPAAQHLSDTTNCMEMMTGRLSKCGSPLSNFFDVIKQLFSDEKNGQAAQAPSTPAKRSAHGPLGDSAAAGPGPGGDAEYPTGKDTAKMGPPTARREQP

[17] = molecular target: T6, Serine/threonine-protein kinase BRSK2 (Homo sapiens); conditions: at 1 µM
[18] = molecular target: Calcium/calmodulin-dependent protein kinase type 1D (Homo sapiens) (UniProt Q8IU85); conditions: at 0.1 µM
[19] = molecular target: Calcium/calmodulin-dependent protein kinase type 1D (Homo sapiens) (UniProt Q8IU85); conditions: at 1 µM
[20] = molecular target: Calcium/calmodulin-dependent protein kinase type II subunit alpha (Homo sapiens) (UniProt Q9UQM7); conditions: at 0.1 µM;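 also: reported values are averages (mean inhibition of CAMK2A)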
Chain of Calcium/calmodulin-dependent protein kinase type II subunit alpha (Homo sapiens) (Q9UQM7 whole entry): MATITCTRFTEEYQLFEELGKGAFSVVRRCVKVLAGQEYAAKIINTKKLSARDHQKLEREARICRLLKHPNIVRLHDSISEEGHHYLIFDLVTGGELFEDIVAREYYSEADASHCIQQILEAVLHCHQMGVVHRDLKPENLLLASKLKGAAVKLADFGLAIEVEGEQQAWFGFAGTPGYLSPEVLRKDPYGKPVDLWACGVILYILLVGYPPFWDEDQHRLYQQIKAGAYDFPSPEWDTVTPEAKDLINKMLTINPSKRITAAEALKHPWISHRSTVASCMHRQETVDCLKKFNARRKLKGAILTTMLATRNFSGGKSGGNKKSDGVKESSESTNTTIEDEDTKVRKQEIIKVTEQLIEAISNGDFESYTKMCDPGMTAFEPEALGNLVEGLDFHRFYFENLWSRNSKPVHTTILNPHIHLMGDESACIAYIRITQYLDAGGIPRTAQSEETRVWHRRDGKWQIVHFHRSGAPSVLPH

Chain of 5'-AMP-activated protein kinase catalytic subunit alpha-2 (Homo sapiens) (P54646 whole entry, looked up): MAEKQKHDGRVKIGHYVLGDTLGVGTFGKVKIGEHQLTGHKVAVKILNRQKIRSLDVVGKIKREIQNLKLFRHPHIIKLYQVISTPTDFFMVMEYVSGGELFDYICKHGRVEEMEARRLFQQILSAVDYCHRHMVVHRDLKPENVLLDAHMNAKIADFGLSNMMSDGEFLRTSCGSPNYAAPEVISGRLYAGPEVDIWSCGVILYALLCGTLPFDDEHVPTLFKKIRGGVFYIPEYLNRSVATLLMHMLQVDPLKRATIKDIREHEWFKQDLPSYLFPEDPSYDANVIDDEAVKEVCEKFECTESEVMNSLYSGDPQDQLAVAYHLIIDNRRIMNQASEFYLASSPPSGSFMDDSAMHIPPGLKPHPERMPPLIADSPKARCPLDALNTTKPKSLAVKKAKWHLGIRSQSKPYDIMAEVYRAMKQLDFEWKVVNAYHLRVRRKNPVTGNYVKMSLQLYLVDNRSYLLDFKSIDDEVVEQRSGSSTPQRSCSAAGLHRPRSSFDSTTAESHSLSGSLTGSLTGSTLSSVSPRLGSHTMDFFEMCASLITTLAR
Chain of Calcium/calmodulin-dependent protein kinase type 1D (Homo sapiens) (Q8IU85 whole entry, looked up): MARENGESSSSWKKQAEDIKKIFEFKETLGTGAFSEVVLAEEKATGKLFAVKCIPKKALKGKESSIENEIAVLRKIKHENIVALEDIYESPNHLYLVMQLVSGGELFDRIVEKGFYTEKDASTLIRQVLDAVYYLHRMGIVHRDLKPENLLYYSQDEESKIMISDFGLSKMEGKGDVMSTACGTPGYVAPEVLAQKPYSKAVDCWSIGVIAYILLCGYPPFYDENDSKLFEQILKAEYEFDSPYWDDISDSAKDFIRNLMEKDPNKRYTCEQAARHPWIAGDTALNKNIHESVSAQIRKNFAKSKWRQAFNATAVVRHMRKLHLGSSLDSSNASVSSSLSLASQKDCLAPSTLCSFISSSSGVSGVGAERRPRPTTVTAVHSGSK
Chain of 5'-AMP-activated protein kinase catalytic subunit alpha-1 (Homo sapiens) (Q13131 whole entry, looked up): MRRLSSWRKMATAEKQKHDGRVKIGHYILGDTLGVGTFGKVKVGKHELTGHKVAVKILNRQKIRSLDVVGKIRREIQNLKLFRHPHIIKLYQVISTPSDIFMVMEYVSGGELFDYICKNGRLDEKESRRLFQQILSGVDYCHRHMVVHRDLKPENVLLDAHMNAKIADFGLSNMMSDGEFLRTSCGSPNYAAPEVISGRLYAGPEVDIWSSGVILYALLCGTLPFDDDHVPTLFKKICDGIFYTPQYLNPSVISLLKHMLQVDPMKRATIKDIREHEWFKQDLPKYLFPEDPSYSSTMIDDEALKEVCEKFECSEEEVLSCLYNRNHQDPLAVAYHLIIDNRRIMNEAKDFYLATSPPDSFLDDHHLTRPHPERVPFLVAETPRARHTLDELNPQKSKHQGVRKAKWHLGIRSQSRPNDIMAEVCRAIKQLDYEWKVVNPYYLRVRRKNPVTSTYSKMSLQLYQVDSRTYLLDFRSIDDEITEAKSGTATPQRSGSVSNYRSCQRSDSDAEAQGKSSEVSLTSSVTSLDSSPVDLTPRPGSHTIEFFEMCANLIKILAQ
Chain of Ribosomal protein S6 kinase alpha-6 (Homo sapiens) (Q9UK32 whole entry): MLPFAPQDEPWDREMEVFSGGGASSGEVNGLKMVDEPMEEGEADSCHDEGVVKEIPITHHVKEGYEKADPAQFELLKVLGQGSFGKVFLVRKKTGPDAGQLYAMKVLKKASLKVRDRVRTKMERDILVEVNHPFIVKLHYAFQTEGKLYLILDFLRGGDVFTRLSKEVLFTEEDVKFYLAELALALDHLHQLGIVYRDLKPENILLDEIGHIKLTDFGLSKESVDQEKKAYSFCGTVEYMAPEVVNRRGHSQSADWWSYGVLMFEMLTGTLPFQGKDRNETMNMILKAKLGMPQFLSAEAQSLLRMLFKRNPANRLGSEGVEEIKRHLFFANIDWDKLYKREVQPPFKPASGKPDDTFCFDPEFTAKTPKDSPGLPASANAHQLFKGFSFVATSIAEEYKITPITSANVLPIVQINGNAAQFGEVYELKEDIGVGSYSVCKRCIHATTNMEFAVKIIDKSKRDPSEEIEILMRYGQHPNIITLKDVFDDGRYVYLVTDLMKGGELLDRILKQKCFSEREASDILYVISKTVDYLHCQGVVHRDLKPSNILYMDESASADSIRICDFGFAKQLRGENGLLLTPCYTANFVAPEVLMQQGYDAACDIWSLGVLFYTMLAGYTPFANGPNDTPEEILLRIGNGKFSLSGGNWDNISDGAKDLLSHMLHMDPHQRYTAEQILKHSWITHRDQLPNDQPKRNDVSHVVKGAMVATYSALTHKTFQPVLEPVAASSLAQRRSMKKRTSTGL

| SMILES | inhibition [1] [%] | inhibition [2] [%] | inhibition [3] [%] | inhibition [4] [%] | inhibition [5] [%] | inhibition [6] [%] | inhibition [7] [%] | inhibition [8] [%] | inhibition [9] [%] | inhibition [10] [%] | inhibition [11] [%] | inhibition [12] [%] | inhibition [13] [%] | inhibition [14] [%] | inhibition [15] [%] | inhibition [16] [%] | inhibition [17] [%] | inhibition [18] [%] | inhibition [19] [%] | inhibition [20] [%] |
| --- | --- | --- | --- | --- | --- | --- | --- | --- | --- | --- | --- | --- | --- | --- | --- | --- | --- | --- | --- | --- |
| CNC(=O)c1cccc(C#Cc2cncnc2Nc2ccc(OCc3cccc(F)c3)c(Cl)c2)c1 | 0.05 | 1.16 | 0.62 | -0.28 | 0.71 | 0.18 | 1.41 | 0.65 | 2.17 | -3.97 | 1.89 | 0.54 | 8.68 | -0.7 | 2.56 | 1.59 | 4.03 | -1.04 | -0.89 | 1.34 |
| COc1cc2c(cc1Nc1nc(Nc3ccsc3C(N)=O)c3cc[nH]c3n1)N(C(=O)CN(C)C)CCC2(C)C | 49.6 | 3.7 | 4.59 | 2.95 | 2.79 | 2.75 | 4.25 | 6.5 | 7.07 | 6.92 | 7.54 | 5.54 | 9.13 | 4.27 | 6.36 | 4.89 | 4.71 | 5.46 | 30.8 | 4.03 |
| COc1cccc(-n2ncc3c(N/N=C/c4ccc(F)cc4)ncnc32)c1 | 1.84 | 4.27 | 5.6 | 2.15 | 0.76 | 4.84 | 3.63 | 3.38 | 5.57 | -0.09 | 3.2 | 6.48 | 16.9 | 1.24 | 12.1 | 5.29 | 17.8 | -0.29 | 1.05 | 3.15 |
| CC(C)COC(=O)c1ccc2c(c1)/C(=C/Nc1ccc(S(N)(=O)=O)cc1)C(=O)N2 | 39.3 | 1.25 | 19 | 1.33 | 1.89 | 1.37 | 3.19 | 23.4 | 72.3 | 5.83 | 36.3 | 29.6 | 75.6 | 5.38 | 38 | 10.1 | 50.1 | 1.82 | 7.89 | 0.26 |
| COc1cc(Nc2nccc(Nc3ccc4c(C)n[nH]c4c3)n2)cc(OC)c1OC | 2.74 | 3.49 | 5.3 | -0.28 | -0.14 | 2.13 | 1.07 | 1.6 | 1.71 | 2.15 | 5.95 | 10.4 | 35.5 | 3.57 | 3.29 | 2.02 | 1.97 | 3.39 | 6.21 | 4.54 |
| NS(=O)(=O)c1ccc(N/N=C2\C(=O)Nc3ccc4ncccc4c32)cc1 | 55.5 | 10.6 | 50 | -0.23 | 21.3 | 1.63 | 10.2 | 54.8 | 82.7 | 28.9 | 62.2 | 79.8 | 85.4 | 46 | 76 | 60.4 | 80.7 | 2.62 | 9.02 | 2.95 |
| COc1cc2ncn(-c3cc(OCc4ccccc4C(F)(F)F)c(C(=O)N(C)C)s3)c2cc1OC | 0.1 | 0.62 | 1.02 | 1.9 | -0.51 | 0.08 | -0.88 | -0.68 | -0.02 | -0.26 | 1.18 | 1.04 | 14.8 | -0.38 | 2.7 | 0.49 | 8.59 | -0.9 | 0.6 | -1.75 |
